The campaign covered roughly 300,000 compounds. About 37,000 (12%) were called active. This is one part of a sample in which actives are shown more often than they occur. Rule as the data show it: active = max response mostly above about 13% (no sharp cut-off); inactive = mostly below about 14%.

This assay in a line: Cycloheximide Counterscreen for Small Molecule Inhibitors of Shiga Toxin. Also: read at 38.3 µM for the half of the compounds with a filed dose; 0% is about no effect. The note with it: cell reporter, cycloheximide protein synthesis inhibition counterscreen; hits give high values.
For `Cc1ccc(/C(N)=N/OC(=O)COc2ccc(Cl)c(C)c2)cc1`, the max response was -3.46% (inactive).

For the compound `CC(C)c1cc(C(=O)N/N=C/c2ccoc2)c(O)c(C(C)C)c1`, the max response was 6.52% (inactive).

With `COc1ccc(/C=N/n2nnnc2N)cc1OC`, the max response is 1.75% (inactive).

Regarding `CC(C)c1ccc(NC2CCCN(C(=O)c3ccncc3)C2)cc1` (stereo not given), the max response is -4.01% (inactive).

Take `CCn1c(SCc2ccccc2)nc2cc(OC)c(OC)cc2c1=O`: the max response is 0.431% (inactive).

Take `Cc1cc(OCCN2CCCC2)cc(C(C)C)c1`: the max response is -2.45% (inactive).

`CN(C)c1ccnc2sc3c(=O)n(Cc4ccccc4)cnc3c12`: the max response was -5.28% (inactive).

In the case of `O=C(Nc1ccc(Cl)cc1)/C(=C1\CCCN1)[N+](=O)[O-]`, the max response was 5.78% (inactive).

As for `COc1cc(C(=O)Nn2c(CC(C)C)nc3ccccc3c2=O)cc(OC)c1OC`, the max response is -3.7% (inactive).

As for `Cc1ccc(NC(=S)NCCN2CCOCC2)cc1`, the max response is -2.44% (inactive).

In the case of `Cc1cccc(OC(C)C(=O)N2CCc3ccccc3C2)c1` (stereo not given), the max response was -3.38% (inactive).

Consider `Cc1[nH]c2ccccc2c1/C=C(/C#N)C(=O)NC(C)C`, for which the max response is 16.8% (active).

For `CC(C)(C)NS(=O)(=O)c1ccc(NC(=O)NC2CCCCC2)cc1`, the max response is 9% (inactive).

As to `O=C(Nc1ccccc1Cl)O/N=C(/c1ccccc1)c1ccccn1`, the max response is -2.08% (inactive).

Turning to `COc1cc(CN2CCC(C(N)=O)CC2)ccc1OCc1ccccc1`, the max response was 34.9% (active).

With `COc1ncnc2sc3c(c12)CCCC3`, the max response is -0.884% (inactive).

Consider `COCCn1c(SCC(=O)c2[nH]c(C)c(C(C)=O)c2C)nc2ccccc2c1=O`, for which the max response was -3.66% (inactive).

For the compound `NC(=O)COc1ccc(C23CC4CC(CC(C4)C2)C3)cc1`, the max response is 32.3% (active).

On to `C/C(=N/NC(=O)c1ccn(C)n1)c1ccncc1`, for which the max response was 51.6% (active).

As to `Cc1cccc(NS(=O)(=O)c2cc(Cl)ccc2Cl)n1`, the max response was -0.991% (inactive).

Regarding `C=C1CCN(C(CC(C)C)C(=O)N2CCOCC2)S(=O)(=O)c2ccccc21` (stereo not given), the max response was 4.95% (inactive).

Consider `COc1ccc(C(=O)C[n+]2ccc(C)cc2)cc1`, for which the max response was 0.721% (inactive).

`Cc1ccc(NS(=O)(=O)c2ccc3c(c2)NC(=O)CO3)cc1`: the max response is -9.63% (inactive).

Turning to `CCOCC(=O)Nc1sc2c(c1C(=O)OCC)CCCC2`, the max response was -2.31% (inactive).

`Oc1ccc(N2CCN(C(=S)NCc3ccccc3)CC2)cc1`: the max response is -5.44% (inactive).

As for `CC1CN(C(=O)CCC(=O)NCCCN2CCC(Cc3ccccc3)CC2)c2cc(Cl)ccc2O1` (stereo not given), the max response is -3.45% (inactive).

`COc1ccc(-c2nc(CS(=O)(=O)CC(=O)NCc3cccc(Br)c3)c(C)o2)cc1`: the max response was 6.41% (inactive).

Consider `Cc1c(C)c(C)c(S(=O)(=O)N2CCC3(CC2)OCCO3)c(C)c1C`, for which the max response was -1.61% (inactive).

As to `CCCCN(C)CCCNC(=O)c1cc(-c2cccs2)nc2ccccc12`, the max response was -4.95% (inactive).

`COCCNC(=O)c1ccc(N2CCC3(CC2)OCCO3)c([N+](=O)[O-])c1`: the max response was -2.09% (inactive).

With `CC(C)OCCCNC(=O)CN1C(=O)/C(=C/c2ccccc2F)Oc2ccccc21`, the max response was -1.24% (inactive).

Consider `Cc1ccc2cc(CCNC(=O)c3ccc4c(c3)OCO4)c(=O)[nH]c2c1`, for which the max response is -3.03% (inactive).

As to `S=c1[nH]nc(Nc2ccccc2)s1`, the max response is 1.07% (inactive).

For `CCCCN1Cc2c(nc3cc(-c4ccccc4)[nH]n3c2=O)C1=O`, the max response is 7.79% (inactive).

Consider `COc1ccc(NS(=O)(=O)c2ccc3oc(SCC(N)=O)nc3c2)cc1`, for which the max response is -2.16% (inactive).

As for `Cc1cccc(C2C3=C(CCCC3=O)N=C3c4ccccc4C(=O)C32)c1` (stereo not given), the max response was -3.21% (inactive).

`Cc1ccc(-n2ncc3c2CC(C)(C)CC3NC(=O)Cc2c(C)noc2C)cc1` (stereo not given): the max response is 1.83% (inactive).

With `COc1ccc(C(C[N+](=O)[O-])n2nc(C)cc2C)cc1` (stereo not given), the max response is -0.331% (inactive).

In the case of `Cc1ccc(OCC(=O)NCCCNC(=O)c2ccco2)cc1C`, the max response was -3.33% (inactive).

On to `O=C(O)c1ccc2c(=O)n3c(nc2c1)/C(=C/c1ccc(OC(F)F)cc1OC(F)F)CC3`, for which the max response is 1.3% (inactive).

For `Cc1cccc(NC(=O)C2CCN(C(=O)NC3CCCCC3)CC2)c1`, the max response is -6.02% (inactive).

As for `CCc1ccc(NC(=O)C(=O)N/N=C(\C)CC(=O)NCCOC)cc1`, the max response was 20.1% (inactive).

Take `Cc1ccc(C(=O)NCC(=O)NCc2cc(=O)n(C)c(=O)n2C)cc1`: the max response is -0.788% (inactive).

As to `O=C(CSc1nc(Nc2ccccc2)nc(N2CCOCC2)n1)Nc1cc(Cl)ccc1O`, the max response is 7.58% (inactive).

Regarding `CCOC(=O)C1CCN(c2ncnc3c2c(-c2ccccc2)cn3-c2ccc(C)cc2)CC1`, the max response is 1.88% (inactive).

Regarding `Nc1ccccc1SCc1cc([N+](=O)[O-])cc2c1OCOC2`, the max response was 24.7% (active).

In the case of `Cc1ccc(CNC(=O)c2ccc(CS(=O)Cc3cccc(Cl)c3)o2)cc1` (stereo not given), the max response is 5.04% (inactive).

For `O=C(c1ccc(CSc2ccccc2)cc1)N1CCCCCC1`, the max response was 66.2% (active).

As for `COc1ccc(-n2cnnc2SCC(=O)Nc2cccc(S(N)(=O)=O)c2)cc1`, the max response is -5.17% (inactive).

For the compound `Cc1ccc(S(=O)Cc2ccc(C(=O)N3CCN(C4CCCCC4)CC3)o2)cc1` (stereo not given), the max response is 0.779% (inactive).

`CCNC(=S)NNC(=O)c1ccc2ncccc2c1`: the max response is 23.2% (inactive).

Turning to `CC(=O)c1cccc(NC(=O)C2CCN(C(=O)c3ccccc3Cl)CC2)c1`, the max response is -2.1% (inactive).

As to `CC(NS(=O)(=O)c1ccc(Br)cc1)C(=O)NCC1CCCO1` (stereo not given), the max response was -1.6% (inactive).

In the case of `O=C(Cc1c(F)cccc1Cl)Nc1ncc([N+](=O)[O-])s1`, the max response was 32.7% (active).

Turning to `O=C(Nc1ccccc1-c1ccccc1)c1cccs1`, the max response is 5.16% (inactive).

`CCOc1ccc(S(=O)(=O)Nc2ccc(OC)nc2)cc1`: the max response is -3.62% (inactive).

On to `COC(=O)C1CCN(C(=O)c2ccc3oc(Cc4ccc(Cl)cc4)nc3c2)CC1`, for which the max response was -2.56% (inactive).

Consider `S=C(NCCc1ccccc1)N1CCn2cccc2C1c1ccncc1` (stereo not given), for which the max response is 6.15% (inactive).

On to `COC(=O)c1ccc(CSc2nncn2C)cc1`, for which the max response was 62.2% (active).

Regarding `Cc1ccc(C(=O)Nc2sc(Cc3ccc4c(c3)OCO4)c(C)c2C(N)=O)cc1`, the max response is -4.2% (inactive).

On to `O=c1c2ccccc2c(-c2ccc(Br)cc2)nn1Cc1ccccc1`, for which the max response was -1.69% (inactive).

Turning to `COc1cc(-c2cc(C(=O)OCC(=O)Nc3ccc4c(c3)OCO4)c3ccccc3n2)cc(OC)c1OC`, the max response is 4.65% (inactive).

For the compound `CC(C)c1nnc(NC(=O)CCC(=O)N2CCN(c3cccc(Cl)c3)CC2)s1`, the max response is 4.84% (inactive).

Take `Cc1c(C(N)=O)sc2ncn(CCOc3ccccc3)c(=O)c12`: the max response is 17.6% (active).

Regarding `COC(=O)c1nc(NC(=O)c2ccc(F)cc2)n[nH]1`, the max response was -1.65% (inactive).

`O=[N+]([O-])C(=c1ccc2c(c1)N1C3=C(CCCC3)CC3CCCCC31N=2)[N+](=O)[O-]` (stereo not given): the max response is 6.06% (inactive).

Regarding `O=S(=O)(Nc1ccc(OC(F)(F)F)cc1)c1cccc2nonc12`, the max response is -2.47% (inactive).

`CCOC(OCC)OCC`: the max response is 6.84% (inactive).

On to `Cc1ccc(OCCCCc2c(C)n[nH]c2C)cc1`, for which the max response is 7.68% (inactive).

In the case of `COc1ccc(CC(=O)N/N=C(\C)c2ccccn2)cc1`, the max response was -3.12% (inactive).

On to `Cc1ccc(-c2ccc(/C=C(\C#N)C(N)=S)o2)c([N+](=O)[O-])c1`, for which the max response is 16% (active).

For `CCc1c(C)nc2c(OC)cccc2c1Cl`, the max response was 10.5% (active).

For `COc1ccc2nc(Nc3nc4cc5c(cc4s3)OCCO5)sc2c1`, the max response is 33.1% (active).

As to `O=C(Nc1cccc2ccccc12)c1onc2c1CCCC2`, the max response was 43.2% (active).

For the compound `COc1cc(NS(=O)(=O)c2ccc(NC(=S)NC(=O)c3ccc(Br)cc3)cc2)ncn1`, the max response was 0.589% (inactive).

As to `COCCCNC(NC(=O)c1ccc(OC)cc1)C(Cl)(Cl)Cl` (stereo not given), the max response was -1.44% (inactive).

With `CCc1cccc(CC)c1NC(=S)NCc1ccc2[nH]c(C)cc2c1`, the max response was -2.68% (inactive).

For `COc1ccc(NC(=O)CCCN2C(=O)C(c3ccccc3)Oc3cccnc32)cc1` (stereo not given), the max response is 21.3% (inactive).

As for `O=C(CSc1ccc(-c2ccc(F)cc2)nn1)Nc1ccc2c(c1)OCCO2`, the max response was 10.9% (inactive).

For `COCn1c(COc2ccccc2)nc2ccccc21`, the max response is 36.4% (active).

On to `O=C(Nc1ccncc1)c1c(F)cccc1F`, for which the max response is 14.2% (inactive).

For the compound `COc1ccc(-n2ncc3c(SCC(=O)NNC(C)=O)ncnc32)cc1`, the max response was 26.3% (active).

As for `COC(=O)CN1C(=O)C(C)(C)Oc2ccc(C(=O)Nc3cccc(OC)c3)cc21`, the max response is -5.75% (inactive).

For `CC(C)(C)c1ccc(C(=O)NNC(=O)Cc2ccccc2)cc1`, the max response was 37.7% (active).

As to `CCC(=O)Nc1ccc(C(=O)Nc2cccc(OC)c2)cc1`, the max response was 37.4% (active).

Take `CS(=O)(=O)c1sc2nc(-c3ccccc3)cc(-c3ccccc3)c2c1N`: the max response was -3.03% (inactive).

Regarding `CCOC(=O)C1=C(C)NC2=C(C(=O)CC(C)(C)C2)C1c1ccsc1` (stereo not given), the max response was 8.09% (inactive).

Consider `COCC(=O)Nc1ccc(Br)cc1`, for which the max response was -0.947% (inactive).

With `Cc1ccc(-c2cc(C(=O)N3CCC4(CC3)OCCO4)no2)cc1`, the max response is 24.4% (active).

For `Cc1ccc(N(C(=O)c2snc(C(N)=O)c2N)C(C(=O)NCC2CCCO2)c2c[nH]c3ccccc23)cc1` (stereo not given), the max response is -1.6% (inactive).

For `Cc1ccc(/C=N/NC(=O)c2sccc2OCc2ccc(F)cc2)cc1`, the max response is 16.2% (active).

Consider `COc1ccc(CNC(=O)C(c2ccc(O)cc2)N(Cc2ccco2)C(=O)c2snc(C(N)=O)c2N)cc1` (stereo not given), for which the max response was 2.14% (inactive).

Turning to `O=C1COc2ccc(S(=O)(=O)Nc3ccc(OC(F)(F)F)cc3)cc2N1`, the max response was -6.66% (inactive).

`O=S(=O)(Cc1nnnn1-c1ccccc1)c1ccccc1`: the max response is -0.262% (inactive).

For `Cc1cc(N(C)C)nc(Cl)n1`, the max response is -9.03% (inactive).

Values taken from PubChem BioAssay AID2314 (National Center for Advancing Translational Sciences (NCATS), 2010).
